Laboratory results reported in PubChem BioAssay.

Target: Mitogen-activated protein kinase 7 (Homo sapiens) (UniProt Q13164)
Test: ERK5 transactivation activators in reporter cells, primary screen, cell-based, HTS (AID 1508626);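 further: luciferase driven by Gal4-ERK5 fusion binding five Gal4 sites before minimal TATA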
Details: HeLa Gal4-ERK5 transactivation, 18 h, at 5 µM, hits give high values;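 active means luciferase signal above three times the same-plate solvent-only control wells; inactive means the rest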

Sequence of Mitogen-activated protein kinase 7 (Homo sapiens) (Q13164 whole entry, looked up, the tested form may be a part): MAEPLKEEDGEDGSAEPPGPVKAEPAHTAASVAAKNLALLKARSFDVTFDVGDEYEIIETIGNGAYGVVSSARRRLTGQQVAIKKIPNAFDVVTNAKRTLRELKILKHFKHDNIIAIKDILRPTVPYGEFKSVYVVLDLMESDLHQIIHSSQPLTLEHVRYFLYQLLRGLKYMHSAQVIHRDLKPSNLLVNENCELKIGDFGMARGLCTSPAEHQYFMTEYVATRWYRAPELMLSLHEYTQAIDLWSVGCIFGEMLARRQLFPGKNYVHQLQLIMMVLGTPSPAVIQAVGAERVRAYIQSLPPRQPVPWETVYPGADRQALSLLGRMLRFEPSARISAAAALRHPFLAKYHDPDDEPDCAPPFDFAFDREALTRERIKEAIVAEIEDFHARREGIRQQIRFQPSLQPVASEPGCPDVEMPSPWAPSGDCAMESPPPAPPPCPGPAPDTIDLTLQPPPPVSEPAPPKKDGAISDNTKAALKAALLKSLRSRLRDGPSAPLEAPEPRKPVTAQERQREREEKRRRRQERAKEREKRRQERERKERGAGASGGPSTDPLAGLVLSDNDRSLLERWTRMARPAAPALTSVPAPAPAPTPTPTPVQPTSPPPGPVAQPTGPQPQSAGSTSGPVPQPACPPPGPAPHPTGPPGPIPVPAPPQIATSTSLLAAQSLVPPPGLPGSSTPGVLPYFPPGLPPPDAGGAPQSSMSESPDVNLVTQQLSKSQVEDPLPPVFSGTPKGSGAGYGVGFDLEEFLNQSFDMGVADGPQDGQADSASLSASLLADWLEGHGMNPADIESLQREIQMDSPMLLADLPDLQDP

Luciferase signal, inactive:
C=CC[C@@H]1/C=C(\C)C[C@H](C)C[C@H](OC)[C@H]2O[C@@](O)(C(=O)C(=O)N3CCCC[C@H]3C(=O)O[C@H](/C(C)=C/[C@@H]3CC[C@@H](O)[C@H](OC)C3)[C@H](C)[C@@H](O)CC1=O)[C@H](C)C[C@@H]2OC 68 AU
Cc1coc2c1C(=O)C(=O)c1c-2ccc2c1CCCC2(C)C 32 AU
COC1=C(OC)C(=O)C(C/C=C(\C)CC/C=C(\C)CC/C=C(\C)CC/C=C(/C)CC/C=C(\C)CC/C=C(\C)CC/C=C(\C)CC/C=C(\C)CC/C=C(\C)CCC=C(C)C)=C(C)C1=O 80 AU
C[C@H]1COC2=C1C(=O)C(=O)c1c2ccc2c1CCCC2(C)C 80 AU
CC[C@@]1(O)C(=O)OCc2c1cc1n(c2=O)Cc2cc3cc(O)ccc3nc2-1 44 AU
CC(C)(CO)[C@@H](O)C(=O)NCCC(=O)O 68 AU
CN(C)CC[C@H](c1ccc(Cl)cc1)c1ccccn1 80 AU
CC(C)=CCC/C(C)=C/CC/C(C)=C/CC/C(C)=C/CC/C(C)=C/CC/C(C)=C/CC/C(C)=C/CC/C(C)=C/CC/C(C)=C/CO 20 AU
Nc1nc(F)nc2c1ncn2[C@@H]1O[C@H](COP(=O)(O)O)[C@@H](O)[C@@H]1O 52 AU
N[C@@H](CC(=O)N1CCn2c(nnc2C(F)(F)F)C1)Cc1cc(F)c(F)cc1F 92 AU
